Screening results (PubChem)
Fluor 339 460 = intrinsic fluorescence of library compounds, ex339/em460 – biochemical, MLSMR library, data from DPM-DC assay, artefact control, profiling panel | fluorescence fold increase at 10 µM | 5.5% of 65,000 active | compound autofluorescence, ex339/em460 nm, NADH buffer; active compounds read high; 1 = no-compound wells, NADH background | AID 709;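 active = at 10 µM, mean starting fluorescence two-fold or more over control wells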;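 note: signal is the first read of a kinetic run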
Abs 340nm = compound absorbs light at 340 nm. compound absorbance at 340 nm, fold over control. fold change at 10 µM. 65,000 tested, under 10 active;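 active = at 10 µM dose, initial 340 nm absorbance at least 2 fold that of control wells; inactive = change under 2 fold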;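 note: initial absorbance extrapolated from kinetic A340 decline of NADH oxidation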
Spn MK inh = inhibitors of Streptococcus pneumoniae mevalonate kinase; purified MK, PK/LDH-coupled NADH absorbance 340 nm; inhibition, % at 10 µM; 0.48% of 65,000 active; AID 555;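 active = ranked among the strongest by inhibition in the single 10 µM screen, a fixed top-ranked set picked for dose follow-up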
Spn DPM-DC inh = S. pneumoniae DPM-DC inhibition; purified DPM-DC, PK/LDH coupled NADH fluorescence; calls only at 10 µM; 0.49% of 65,000 active; AID 556;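 active = the 320 compounds with the highest percent inhibition in the single-dose primary screen, excluding strongly autofluorescent ones, cut at about 32% in these data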;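 note: kinetic rate of NADH fluorescence loss reporting ADP formed by the decarboxylase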
NADH enzymes = inhibitors of enzymes used to reach an NAD/NADH endpoint; AID 774; IC50, µM (series often up to 10 µM); coupled PK/LDH NADH assays, four targets; 0.02% of 65,000 active;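 active = single-dose screening hits from any of four coupled enzyme assays that gave an IC50 when retested across doses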;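 note: the DPM-DC format reads NADH fluorescence rather than 340 nm absorbance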
Spn PMK inh = S. pneumoniae PMK inhibition | 0.49% of 65,000 active | purified PMK, PK/LDH-coupled NADH absorbance 340 nm | inhibition, % at 10 µM | AID 539;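 active = top-ranked compounds by inhibition in the single 10 µM screen, taking a fixed number of the strongest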
Large screens that a line does not name were inactive. Shown are actives, neighbours in structure and some others; about 6.5% of the full set was active somewhere.

CCOC(=O)N1CCN(Cc2nc3c(c(=O)n(C)c(=O)n3C)n2CCCc2ccccc2)CC1	none
CC1=C(C(=O)Nc2ccccc2C)C(c2ccc(C)o2)C2=C(CCCC2=O)N1 (stereo not drawn)	none
COC(=O)c1cc(OC)c(OC)cc1NC(=O)c1cccnc1	none
Cc1ccc2[nH]c(=O)c3cc(C(=O)N(C)Cc4ccco4)sc3c2c1	Fluor 339 460 2.21 (not shown: Spn DPM-DC inh)
CN1C(=O)c2ccccc2C(C(=O)O)C1c1cccc(F)c1 (stereo not drawn)	none
Cc1c(Cl)cccc1NC(=O)CCN1CCCC(C)C1 (stereo not drawn)	none
COc1ccc2c(c1OC)CN(C)CCc1cc3c(cc1C(O)C2)OCO3 (stereo not drawn)	Spn PMK inh 25
CCCCNC1C(CC)C(CCC)C(C#N)(C#N)C1(C#N)C#N (stereo not drawn)	none
Cc1nc2ccccc2c(=O)n1/N=C/c1cccnc1	none
CC(C)NC(=O)Cn1cc(C#N)c2cc(Br)ccc21	none
O=C(NCc1ccco1)c1cccn2c(=O)c3sccc3nc12	Fluor 339 460 2.54 (not shown: Spn DPM-DC inh)
O=C(NCCN1CCOCC1)c1cc2c(=O)n3ccccc3nc2n1Cc1ccccc1	Fluor 339 460 3.9 (not shown: Spn DPM-DC inh)
COc1cccc(C2/C(=C(\O)c3ccc4c(c3)OCO4)C(=O)C(=O)N2CCN(C)C)c1OC (stereo not drawn)	none
COc1ccc(N2CCN(CCNC(=O)c3cccn4c(=O)c5ccc(Cl)cc5nc34)CC2)cc1	none
NC(=O)c1cnn2c(C(F)(F)F)cc(-c3ccccc3)nc12	Fluor 339 460 2.15
CCOc1ccc2nc(SCC(=O)N3CCCCCC3)c(C#N)cc2c1	none
COc1cc(C(=O)NCCC(=O)NCCN2CCCCCC2)cc(OC)c1OC	none
CC1Cc2ccccc2N1c1ncnc2c1nnn2Cc1ccccc1 (stereo not drawn)	Fluor 339 460 2.6
CCOC(=O)CSc1nc(-c2ccncc2)ccc1C#N	none
CCn1c(=NC(=O)CSC(C)=O)sc2ccccc21	none
O=C(Cc1ccccc1)Nc1ccc2oc(-c3cccnc3)nc2c1	Fluor 339 460 2.3 (not shown: Spn DPM-DC inh)
Cc1cc(NCC2CCCO2)n2c(nc3ccccc32)c1C#N (stereo not drawn)	Fluor 339 460 2.5 (not shown: Spn DPM-DC inh)
COc1ccc(-c2nnc(Nc3nc4c(OC)cccc4s3)o2)cc1	none
c1ccc(-c2nc3nonc3c3nc4ccccc4n23)cc1	Fluor 339 460 2.3, Spn DPM-DC inh active
O=c1[nH]c(=O)n(Cc2ccccc2)c2nc(-c3ccco3)cc(C(F)(F)F)c12	Fluor 339 460 4.9 (not shown: Spn DPM-DC inh)
COc1cc(CN2CC(C)OC(C)C2)cc(OC)c1 (stereo not drawn)	Spn MK inh 45
CC1(C)CC(=O)C(/C=N/c2ncccc2C(=O)O)=C(O)C1	none
NC(=O)c1cnn2c(C(F)(F)F)cc(-c3ccc(F)cc3)nc12	Fluor 339 460 2.06
O=C(CSc1ccc2nnc(-c3ccc(F)cc3)n2n1)N1CCCCC1	none
CCC(C)C(=O)Nc1nnc(-c2cccs2)s1 (stereo not drawn)	Fluor 339 460 2.64
COC(=O)Cn1c(=NC(=O)CSC(C)=O)sc2ccccc21	Spn DPM-DC inh active
COc1ccccc1NC(=O)CCC(=O)Nc1nnc(C(F)(F)F)s1	none
Cn1c(=O)n(Cc2ccc(F)cc2)c(=O)c2c1nc1n2CCCN1C1CCCCC1	none
COc1cc(OC)cc(-c2nc(-c3cc4cc(C)ccc4nc3OC)no2)c1	Fluor 339 460 2.6
O=C(Nc1nnc(-c2ccccc2)o1)c1nc2ccccc2s1	Fluor 339 460 2.2 (not shown: Spn DPM-DC inh)
CCN(CC)CCOC(=O)c1cccc(Br)c1	none (no result: Spn MK inh)
CCOC(=O)C1C(=O)N(C(=O)c2cncc(Br)c2)CC1c1ccccc1 (stereo not drawn)	none
Cc1nn(-c2ccccn2)c2nc(-c3cccs3)cc(C(=O)N3CCOCC3)c12	Fluor 339 460 2.1 (not shown: Spn DPM-DC inh)
COc1ccc(-c2nnc(SCc3nnc(-c4ccc(Cl)cc4)o3)n2-c2ccccc2)cc1	none
COc1cc(OC)c(-c2nn3c(-c4ccco4)nnc3s2)cc1OC	Fluor 339 460 3.4 (not shown: Spn DPM-DC inh)
Cc1ccc(-c2noc(CCC(=O)NCCN3CCOCC3)n2)cc1	none
CC(=O)N1CCN(c2ccc(Oc3nnnn3-c3ccccc3)cc2)CC1	none
CN1CCN(CCCNC(=O)c2cn(C3CCCCC3)c(=O)c3c2c2ccccc2n3C)CC1	Fluor 339 460 2.1 (not shown: Spn DPM-DC inh)
O=C(Nc1sc2c(c1C(=O)NC1CCCCC1)CCC2)c1ccco1	Fluor 339 460 3.6 (not shown: Spn DPM-DC inh)
Cc1cc(C(=O)NCCCn2ccnc2)sc1-c1ccccc1	none
COc1ccc(OC)c2c1CC(C)(C)NC2=O	Fluor 339 460 2.12 (not shown: Spn DPM-DC inh)
Cc1onc(-c2ccccc2)c1C(=O)Nc1ccc2c(C)cc(=O)oc2c1	Fluor 339 460 2.2 (not shown: Spn DPM-DC inh)
CNc1oc(-c2cccs2)nc1C#N	Fluor 339 460 2.4 (not shown: Spn DPM-DC inh)
CC(C)(C)NC(=O)c1ccccc1-c1nc(-c2ccccc2Cl)no1	none
CCN(CC)CCN1C(=O)c2ccccc2NC1c1cc(OC)c(OC)c(OC)c1 (stereo not drawn)	Fluor 339 460 2.3 (not shown: Spn DPM-DC inh)
Cn1cnnc1SCC(=O)n1c2ccccc2c2ccccc21	Spn MK inh 67, Spn PMK inh 42
COc1ccc(OC)c(NC2c3ncccc3C(=O)N2Cc2ccco2)c1 (stereo not drawn)	none
Cc1cc(N2C(=O)C3C4c5ccccc5C(c5ccccc54)C3C2=O)no1 (stereo not drawn)	none
CCCCCNC(=O)C(C#N)c1nc2ccccc2nc1N1CCCC1 (stereo not drawn)	Fluor 339 460 2.44
CCN(CCNC(=O)C1CCN(c2nnc(-n3cccc3)s2)CC1)c1ccccc1	Spn DPM-DC inh active
O=C1c2ccccc2C(=O)N1c1ccc(S(=O)(=O)N2CCN(c3ccccc3)CC2)cc1	none
CC(=O)N1CCC(N2CCN(c3ccccc3F)CC2)CC1	Spn PMK inh 36
CCOc1ncccc1C(=O)Nc1ccc2c(C)cc(=O)oc2c1	Fluor 339 460 2.2, Spn DPM-DC inh active
Cc1cc(C)nc(Nc2nc(C)c3cc4c(cc3n2)OCO4)n1	Fluor 339 460 3.5 (not shown: Spn DPM-DC inh)
O=C(Nc1ccc2oc(-c3ccccc3)nc2c1)c1cccnc1	none
COc1cc(-c2cc(C(F)(F)F)n3ncc(C(=O)O)c3n2)cc(OC)c1OC	none
c1ccc2c(c1)[nH]c1c(NCC3CCCO3)ncnc12 (stereo not drawn)	Fluor 339 460 2.78
N#Cc1nc(-c2ccc(OCc3ccccc3)cc2)oc1NCc1ccco1	Fluor 339 460 2.4
CCOC(=O)c1cc(NC(=O)c2c(C)noc2C)cc(C(=O)OCC)c1	none
Cc1ccc(Cc2c(C)nc3c(C(=O)O)cnn3c2C)cc1	none
CCN1CCN(Cc2c(O)ccc3c(=O)c(-c4ccc(OC)c(OC)c4)c(C)oc23)CC1	Fluor 339 460 3.9 (not shown: Spn DPM-DC inh)
O=C(COC(=O)c1ccco1)NC1CCCCC1	Spn PMK inh 25
COc1cc2nc(N(C)C)nc(N)c2cc1OC	Fluor 339 460 5.04 (not shown: Spn DPM-DC inh)
CN(Cc1cccs1)C(=O)COc1ccc(-c2nnco2)cc1	none
